Assay [1] deals with Lysosomal acid glucosylceramidase (Homo sapiens) (UniProt P04062). Put plainly: Glucocerebrosidase-p2 (AID 348; in the data active = potency below about 10 µM; also: potency is read from the fitted curve at half-maximal effect). To be noted: purified GBA, blue fluorogenic substrate, 40 min. The essentials:
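Compounds titrated from 0.6 nM upwards against 0.2 nM enzyme in pH 5.9 citric acid/KH2PO4, taurocholate, tween-20; blue fluorogenic substrate 80 uM, 40 min room temperature, stopped and read Ex 365/Em 440 for AC50.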

In assay [2] the target is Cytochrome P450 1A2 (Homo sapiens) (UniProt P05177). Put plainly: p450-cyp1a2 (AID 410; calls by dose curve; also: potency is read from the fitted curve at half-maximal effect). To be noted: recombinant CYP1A2, luciferin-ME demethylation, luminescence; series mostly up to 57 µM. The gist of the method:
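Human CYP1A2 (20nM) demethylated Luciferin-ME at its Km (100uM) in 100mM KPO4. After 10 min compound preincubation, NADPH regeneration ran the reaction 60 min at room temperature. Luciferin was read by luminescence, normalized to 57 uM furafylline.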

Assay [3] in a line: Stat Signaling Pathway (AID 446; active = well fitted curve in either direction with a large enough effect, not every such curve was filed as active;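 also: ME-180 cervical cancer cells given 40 pM IL-6 alongside compound; SIE-controlled beta-lactamase reporter measured as 460/530 nm FRET emission ratio; % is scaled to controls: 0 for no effect and ±100 for the full control effect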). To be noted: ME-180 SIE beta-lactamase reporter, IL-6 stimulated, 5 h; at 7.69 µM (top of the series) unless noted. The gist of the method: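 Reporter line: ME-180 cervical carcinoma, SIE-beta-lactamase. Treatment: compound with 40 pM IL-6, 5 hrs, 37 C, in low-serum OPTI-MEM with 10 mM HEPES pH 7.3. Detection: 460/530 nm fluorescence.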
Assay [4] deals with Glucocorticoid receptor (Homo sapiens) (UniProt P04150). Put plainly: GR-GFP Redistribution (AID 450;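 active = compounds whose dose series gives a full or clear partial fitted curve of increased nuclear translocation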; also: potency is read from the fitted curve at half-maximal effect). To be noted: U2OS GR-GFP nuclear translocation, laser cytometry, 2 h.
For assay [5] the target is unchanged. Put plainly: GR-EFC Redistribution (AID 451; calls by dose curve; also: potency is read from the fitted curve at half-maximal effect). To be noted: CHO-K1 GR-EFC translocation, beta-gal luminescence, 2 h. The essentials:
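Translocation of GR-ED fusion to nuclear EA restores b-gal, read by luminescence after 1 h room-temperature detection. Engineered CHO-K1 biosensor cells, 1,000/well, exposed 2 h at 37 C to titrations up to 46 uM final.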

The target in assay [6] is Mitogen-activated protein kinase 10 (Mus musculus) (UniProt Q61831). Put plainly: JNK3 AlphaScreen Assay (AID 530; active = well fitted curve in either direction with a large enough effect, not every such curve was filed as active;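 also: kinase came from lysate of stimulated human HepG2 cells; signal reports phosphorylation of biotinylated GST-cJun 1-79 at Ser73 with 10 µM ATP; % is scaled to controls: 0 for no effect and ±100 for the full control effect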). To be noted: JNK3 lysate, c-Jun phosphorylation; series mostly up to 57.1 µM. The gist of the method: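 Room-temperature AlphaScreen kinase assay; pre-activated HepG2 lysate as JNK3 source, biotin-GST-cJun(1-79) substrate, 10 uM ATP, compound 15 min preincubation.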
A general note: Alpha assays give light when donor and acceptor beads are brought close together.

Assay [7] has as its target 3',5'-cyclic-AMP phosphodiesterase 4B (Homo sapiens) (UniProt Q07343). Nature of the assay: qHTS Assay for Inhibitors of PDE-IV (AID 607; active = well fitted activation curve with a large enough effect in the main read-out, with a control signal flat, not every such curve was filed as active; also: % of control where 0% means no effect). To be noted: HEK293 ACTOne CNG channel cells, membrane potential fluorescence; series mostly up to 22.9 µM. The gist of the method:
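Cell-based read-out of cAMP via a modified cyclic nucleotide-gated channel and membrane potential dye (535/590 nm) in HEK293 cells expressing PDE4 endogenously. Compounds tested up to 22.9 uM final; 100 uM RO 20-1724 reference.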
For orientation: In qHTS, concentration-response curves come from the screen itself.

For assay [8], the target named is Cytochrome P450 3A4 (Homo sapiens) (UniProt P08684). Nature of the assay: qHTS Assay for Inhibitors and Substrates of Cytochrome P450 3A4 (AID 884). Also: potency is read from the fitted curve at half-maximal effect; nearly all actives have a fitted effect of over 50% in size. To be noted: recombinant CYP3A4, Luciferin-PPXE luminescence; series mostly up to 57.1 µM. The essentials: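 20 nM human CYP3A4 with 25 uM Luciferin-PPXE (at KM) in 200 mM KPO4, preincubated 10 min with compound; NADPH regeneration started a 60 min RT reaction. Luciferin detected by luminescence, normalized to 57 uM ketoconazole as full inhibition.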

The target is the same in assay [9]. Put plainly: qHTS Assay for Activators of Cytochrome P450 3A4 (AID 885). Also: nearly all actives have a fitted effect of over 65% in size. To be noted: recombinant CYP3A4, Luciferin-PPXE luminescence, 60 min; series mostly up to 57.1 µM. The essentials:
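Signal was normalized against complete inhibition by 57 uM ketoconazole. The reaction used 20nM CYP3A4 with 25uM Luciferin-PPXE, 10-min compound preincubation and a 60-min NADPH-supported step at RT.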

Assay [10] has as its target Dual specificity protein kinase CLK4 (Homo sapiens) (UniProt Q9HAZ1). Nature of the assay: qHTS Assay for Inhibitors of CDC-like Kinase 4 (Kinase-Glo Assay) (AID 1770). Also: nearly all actives have a fitted effect of over 65% in size. Also: potency is read from the fitted curve at half-maximal effect. To be noted: recombinant Clk4, Kinase-Glo ATP depletion luminescence; series mostly up to 66.7 µM. The essentials: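 Substrate mix (RS peptide 100 uM, ATP 1 uM) dispensed, compound pinned in, then Clk4 added to 25 nM final. Incubated 4.5 h at RT; Kinase-Glo reagent added, luminescence read after 5 min.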

Assay [11] shares this target. Put plainly: qHTS Assay for Inhibitors of CDC-like Kinase 4 (ADP-Glo Assay) (AID 1771). Also: nearly all actives have a fitted effect of over 70% in size. Also: potency is read from the fitted curve at half-maximal effect. To be noted: recombinant CLK4, ADP-Glo luminescence; series mostly up to 80 µM. The gist of the method: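 Clk4 (25 nM) was incubated 1 hr at room temperature with 100 uM RS repeat peptide and 1 uM ATP in buffer with 2 mM MgCl2, 0.5 mM EGTA, 2.5 mM DTT. ADP formed was quantified by ADP-Glo luminescence.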

The target of assay [12] is Ubiquitin carboxyl-terminal hydrolase 1 (Homo sapiens) (UniProt O94782). Put plainly: Inhibitors of USP1/UAF1: Pilot qHTS (AID 504865).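 Also: rhodamine fluorescence freed from ubiquitin-rhodamine substrate followed over time; top concentration of the series differs between compounds; % is scaled to controls: 0 for no effect and ±100 for the full control effect; nearly all actives have a fitted effect of over 35% in size.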 To be noted: purified USP1/UAF1, Ub-rhodamine cleavage fluorescence; series mostly up to 54.9 µM. The essentials:
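In 50mM HEPES pH 7.8 containing 0.5mM EDTA, 1mM TCEP, 0.1 mg/ml BSA and 0.01% Tween-20, 1nM USP1/UAF1 is exposed to compound for 15 min, then Ub-Rho (150nM final) is added and fluorescence is read over time.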

Assay [13] in a line: Primary qHTS for small molecule stabilizers of the endoplasmic reticulum resident proteome: Secreted ER Calcium Modulated Protein (SERCaMP) assay (AID 1508630). Also: % is scaled to controls: 0 for no effect and ±100 for the full control effect. To be noted: SH-SY5Y GLuc-SERCaMP (Gaussia luciferase released on ER calcium loss) secretion, thapsigargin, luminescence; series mostly up to 38.4 µM. The gist of the method: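 GLuc-SERCaMP-expressing SH-SY5Y cells, pretreated 16 h with compound, are challenged with thapsigargin to empty ER calcium stores; after 4 h, coelenterazine is added directly to the medium and luminescence is imaged.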

Assay [14] can be described thus: AP1 Signaling Pathway (AID 357; active = well fitted curve in either direction with a large enough effect, not every such curve was filed as active;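 also: ME-180 reporter cells stimulated with EGF at its EC50 level; % is scaled to controls: 0 for no effect and ±100 for the full control effect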). To be noted: ME-180 (cervical carcinoma) AP-1-bla reporter, EGF-induced, beta-lactamase ratio, 5 h; at 7.69 µM (top of the series) unless noted. The gist of the method:
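A ratiometric CCF4 readout (405 nm excitation; 460 and 530 nm emission) quantified AP-1-driven beta-lactamase in ME-180 cells after 5 h with compound and EC50 EGF; AC50 values were derived for activators and inhibitors.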

Assay [15] is described as follows: NFAT Signaling Pathway (AID 444; active = well fitted curve in either direction with a large enough effect, not every such curve was filed as active). To be noted: Jurkat NFAT-bla M1, carbachol, beta-lactamase ratio, 5 h; at 7.69 µM (top of the series) unless noted. The essentials:
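Read-out: CCF4 FRET ratio (460 nm/530 nm) after 1 h RT dye loading, used for %activity and AC50 from titration series. Cells: Jurkat NFAT-β-lactamase/M1 line, treated with compound plus 1 uM carbachol for 5 h, 37 °C.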

For assay [16], the target named is Cytochrome P450 2C9 (Homo sapiens) (UniProt P11712). Put plainly: qHTS Assay for Inhibitors and Substrates of Cytochrome P450 2C9 (AID 883). Also: % is scaled to controls: 0 for no effect and ±100 for the full control effect; nearly all actives have a fitted effect of over 60% in size. To be noted: recombinant CYP2C9, luciferin-H luminescence, 60 min; series mostly up to 57.1 µM. The essentials: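 Luminescent read-out of deoxyluciferin hydroxylation, normalized to 57uM sulphaphenazole (AC100). Reaction: 10nM enzyme, 100uM Luciferin-H (equal to KM), 25mM KPO4, 10 min compound preincubation, then 60 min with NADPH regeneration, both at 37C.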

Assay [17] has as its target Cytochrome P450 2D6 (Homo sapiens) (UniProt P10635). Nature of the assay: qHTS Assay for Inhibitors and Substrates of Cytochrome P450 2D6 (AID 891). Also: potency is read from the fitted curve at half-maximal effect; nearly all actives have a fitted effect of over 60% in size. To be noted: recombinant CYP2D6, luciferin-ME EGE luminescence; series mostly up to 57.1 µM. The gist of the method:
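Human CYP2D6 (5 nM) with 30 uM Luciferin-ME EGE (at Km) in 100 mM KPO4, compound preincubated 10 min, then NADPH regeneration system for 60 min at room temperature. Luciferin read by luminescence; normalized to 1.43 uM quinidine.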

The target in assay [18] is Cytochrome P450 2C19 (Homo sapiens) (UniProt P33261). Nature of the assay: qHTS Assay for Inhibitors and Substrates of Cytochrome P450 2C19 (AID 899). Also: potency is read from the fitted curve at half-maximal effect; nearly all actives have a fitted effect of over 60% in size. To be noted: recombinant CYP2C19, luciferin-H EGE luminescence; series mostly up to 57.1 µM. The gist of the method:
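Luminescence readout of luciferin formed from 10uM Luciferin-H EGE (KM level) by 5 nM CYP2C19 in 50mM KPO4. 60 min NADPH-driven reaction at 37C after 10 min compound preincubation; data scaled to 57uM ketoconazole inhibition.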

In assay [19] the target is Dual specificity protein kinase CLK4 (Homo sapiens) (UniProt Q9HAZ1). Nature of the assay: qHTS Assay for Inhibitors of CDC-like Kinase 4 (ADP-FP Assay) (AID 1795). Also: % is scaled to controls: 0 for no effect and ±100 for the full control effect; nearly all actives have a fitted effect of over 60% in size. To be noted: Transcreener ADP fluorescence polarization; series mostly up to 50 µM. The essentials: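 Clk4 6.25 nM; RS peptide 100 uM; ATP 1 uM; 25 mM Tris pH 7.5, 10 mM MgCl2; 1 h reaction. ADP detected via antibody/orange tracer FP displacement; TG003 positive control.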

From PubChem BioAssay (NCATS) come the findings set out here.

Molecules are shown by their SMILES. Values without a mark were called inactive. Results filed as inconclusive are left out. The source made the active and inactive calls. Unless noted, calls follow the shape of the dose curve; as a rule, active = well fitted curve in the direction sought with a large enough effect; inconclusive = small, poorly fitted or top-dose-only effect, or another doubt; inactive = no such curve, though single readings can be large; an effect the other way counts as inactive or inconclusive.

Chain of Glucocorticoid receptor (Homo sapiens) (P04150 whole entry, looked up): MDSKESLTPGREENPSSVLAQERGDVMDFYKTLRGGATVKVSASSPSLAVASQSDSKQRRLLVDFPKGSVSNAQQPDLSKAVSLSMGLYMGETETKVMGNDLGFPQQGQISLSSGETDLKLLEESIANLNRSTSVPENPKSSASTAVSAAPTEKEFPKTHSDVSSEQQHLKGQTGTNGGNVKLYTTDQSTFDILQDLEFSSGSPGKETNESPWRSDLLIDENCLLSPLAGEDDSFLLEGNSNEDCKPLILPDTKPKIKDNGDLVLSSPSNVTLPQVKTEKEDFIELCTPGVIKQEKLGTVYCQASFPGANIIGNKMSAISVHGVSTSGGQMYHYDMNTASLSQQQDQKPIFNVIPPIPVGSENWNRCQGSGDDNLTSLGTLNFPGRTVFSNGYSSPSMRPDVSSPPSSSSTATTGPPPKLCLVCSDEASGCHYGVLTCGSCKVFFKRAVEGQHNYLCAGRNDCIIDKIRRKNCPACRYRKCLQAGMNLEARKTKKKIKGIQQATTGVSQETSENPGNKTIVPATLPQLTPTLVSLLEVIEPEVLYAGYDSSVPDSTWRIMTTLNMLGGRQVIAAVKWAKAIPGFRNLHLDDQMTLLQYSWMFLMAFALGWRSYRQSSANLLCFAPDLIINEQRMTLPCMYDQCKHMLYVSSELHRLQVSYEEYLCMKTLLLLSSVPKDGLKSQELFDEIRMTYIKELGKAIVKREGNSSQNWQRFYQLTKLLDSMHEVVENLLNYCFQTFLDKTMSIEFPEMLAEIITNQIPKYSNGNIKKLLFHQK
Chain of Ubiquitin carboxyl-terminal hydrolase 1 (Homo sapiens) (O94782 whole entry, looked up): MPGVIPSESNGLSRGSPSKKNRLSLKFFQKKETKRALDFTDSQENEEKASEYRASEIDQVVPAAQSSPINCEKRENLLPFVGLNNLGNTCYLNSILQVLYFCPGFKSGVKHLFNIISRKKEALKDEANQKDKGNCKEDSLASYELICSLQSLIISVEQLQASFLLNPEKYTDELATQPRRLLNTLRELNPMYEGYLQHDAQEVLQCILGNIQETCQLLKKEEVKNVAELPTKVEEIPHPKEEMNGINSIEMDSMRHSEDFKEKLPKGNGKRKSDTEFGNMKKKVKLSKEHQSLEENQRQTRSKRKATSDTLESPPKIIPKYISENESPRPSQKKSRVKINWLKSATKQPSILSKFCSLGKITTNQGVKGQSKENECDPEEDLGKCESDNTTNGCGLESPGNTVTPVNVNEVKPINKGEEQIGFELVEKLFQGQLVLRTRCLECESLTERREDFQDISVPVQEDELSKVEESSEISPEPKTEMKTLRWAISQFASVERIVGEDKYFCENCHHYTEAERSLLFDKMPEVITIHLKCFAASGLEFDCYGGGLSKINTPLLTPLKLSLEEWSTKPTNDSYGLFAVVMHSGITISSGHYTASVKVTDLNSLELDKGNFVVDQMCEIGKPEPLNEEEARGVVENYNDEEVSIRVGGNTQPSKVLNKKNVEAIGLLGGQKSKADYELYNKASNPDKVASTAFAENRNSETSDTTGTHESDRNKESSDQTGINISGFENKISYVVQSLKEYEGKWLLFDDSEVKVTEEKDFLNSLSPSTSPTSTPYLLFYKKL
Chain of Lysosomal acid glucosylceramidase (Homo sapiens) (P04062 whole entry, looked up): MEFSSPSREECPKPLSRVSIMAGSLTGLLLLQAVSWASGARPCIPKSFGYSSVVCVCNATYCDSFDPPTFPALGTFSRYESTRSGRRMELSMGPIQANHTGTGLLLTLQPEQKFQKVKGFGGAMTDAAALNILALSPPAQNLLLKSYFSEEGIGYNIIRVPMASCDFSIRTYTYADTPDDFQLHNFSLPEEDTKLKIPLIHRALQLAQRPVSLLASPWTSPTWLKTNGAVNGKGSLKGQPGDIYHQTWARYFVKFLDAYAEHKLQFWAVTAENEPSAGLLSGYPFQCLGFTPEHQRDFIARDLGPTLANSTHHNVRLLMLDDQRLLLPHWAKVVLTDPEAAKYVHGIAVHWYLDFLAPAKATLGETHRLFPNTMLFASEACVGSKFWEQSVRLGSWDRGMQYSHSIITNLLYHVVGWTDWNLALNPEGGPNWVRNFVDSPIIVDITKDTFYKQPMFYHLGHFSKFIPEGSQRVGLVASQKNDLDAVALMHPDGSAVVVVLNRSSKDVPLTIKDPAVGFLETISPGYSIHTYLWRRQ
Chain of Cytochrome P450 3A4 (Homo sapiens) (P08684 whole entry, looked up): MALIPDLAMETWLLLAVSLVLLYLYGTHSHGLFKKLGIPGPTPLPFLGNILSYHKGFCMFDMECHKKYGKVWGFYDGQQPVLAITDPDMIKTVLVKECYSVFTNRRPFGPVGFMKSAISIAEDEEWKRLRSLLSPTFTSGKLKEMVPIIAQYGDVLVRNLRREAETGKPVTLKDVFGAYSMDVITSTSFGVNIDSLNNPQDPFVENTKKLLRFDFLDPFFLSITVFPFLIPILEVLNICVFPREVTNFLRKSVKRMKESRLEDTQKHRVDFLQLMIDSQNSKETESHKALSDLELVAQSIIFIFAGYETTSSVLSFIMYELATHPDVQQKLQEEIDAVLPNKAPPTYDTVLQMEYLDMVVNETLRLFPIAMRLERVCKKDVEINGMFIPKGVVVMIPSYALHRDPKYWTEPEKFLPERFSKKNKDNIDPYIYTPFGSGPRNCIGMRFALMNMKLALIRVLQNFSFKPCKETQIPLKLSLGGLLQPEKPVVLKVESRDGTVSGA
Chain of Cytochrome P450 1A2 (Homo sapiens) (P05177 whole entry, looked up): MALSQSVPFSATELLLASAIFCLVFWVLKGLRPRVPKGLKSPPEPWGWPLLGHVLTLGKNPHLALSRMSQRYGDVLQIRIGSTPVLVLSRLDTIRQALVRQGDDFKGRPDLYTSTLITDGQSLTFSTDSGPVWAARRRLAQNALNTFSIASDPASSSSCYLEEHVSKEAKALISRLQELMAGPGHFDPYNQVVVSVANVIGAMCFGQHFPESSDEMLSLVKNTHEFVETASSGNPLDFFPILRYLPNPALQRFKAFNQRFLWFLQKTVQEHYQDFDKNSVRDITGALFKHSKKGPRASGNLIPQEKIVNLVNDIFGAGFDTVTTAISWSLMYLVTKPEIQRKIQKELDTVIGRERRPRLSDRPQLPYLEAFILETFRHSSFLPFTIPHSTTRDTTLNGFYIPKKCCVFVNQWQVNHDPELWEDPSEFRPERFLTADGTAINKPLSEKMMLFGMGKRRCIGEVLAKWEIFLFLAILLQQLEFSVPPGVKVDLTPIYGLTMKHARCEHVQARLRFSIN
Chain of 3',5'-cyclic-AMP phosphodiesterase 4B (Homo sapiens) (Q07343 whole entry, looked up): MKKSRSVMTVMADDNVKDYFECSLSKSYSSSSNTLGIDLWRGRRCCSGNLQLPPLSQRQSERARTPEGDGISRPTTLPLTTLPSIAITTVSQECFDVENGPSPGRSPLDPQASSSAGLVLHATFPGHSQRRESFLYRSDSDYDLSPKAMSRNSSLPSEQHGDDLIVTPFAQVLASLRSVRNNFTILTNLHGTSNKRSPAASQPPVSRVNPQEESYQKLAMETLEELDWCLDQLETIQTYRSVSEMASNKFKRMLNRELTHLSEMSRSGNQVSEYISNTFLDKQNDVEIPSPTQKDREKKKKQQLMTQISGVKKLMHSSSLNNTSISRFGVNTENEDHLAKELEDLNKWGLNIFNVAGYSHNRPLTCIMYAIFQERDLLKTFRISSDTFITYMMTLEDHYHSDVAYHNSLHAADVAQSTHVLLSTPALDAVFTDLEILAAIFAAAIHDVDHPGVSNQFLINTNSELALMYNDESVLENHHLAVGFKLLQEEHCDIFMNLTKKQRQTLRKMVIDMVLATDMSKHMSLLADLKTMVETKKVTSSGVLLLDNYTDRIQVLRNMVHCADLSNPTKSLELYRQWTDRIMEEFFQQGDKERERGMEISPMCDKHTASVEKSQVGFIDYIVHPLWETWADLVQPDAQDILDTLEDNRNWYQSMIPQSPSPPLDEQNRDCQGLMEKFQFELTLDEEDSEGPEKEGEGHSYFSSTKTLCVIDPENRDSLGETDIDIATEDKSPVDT
Chain of Dual specificity protein kinase CLK4 (Homo sapiens) (Q9HAZ1 whole entry, looked up): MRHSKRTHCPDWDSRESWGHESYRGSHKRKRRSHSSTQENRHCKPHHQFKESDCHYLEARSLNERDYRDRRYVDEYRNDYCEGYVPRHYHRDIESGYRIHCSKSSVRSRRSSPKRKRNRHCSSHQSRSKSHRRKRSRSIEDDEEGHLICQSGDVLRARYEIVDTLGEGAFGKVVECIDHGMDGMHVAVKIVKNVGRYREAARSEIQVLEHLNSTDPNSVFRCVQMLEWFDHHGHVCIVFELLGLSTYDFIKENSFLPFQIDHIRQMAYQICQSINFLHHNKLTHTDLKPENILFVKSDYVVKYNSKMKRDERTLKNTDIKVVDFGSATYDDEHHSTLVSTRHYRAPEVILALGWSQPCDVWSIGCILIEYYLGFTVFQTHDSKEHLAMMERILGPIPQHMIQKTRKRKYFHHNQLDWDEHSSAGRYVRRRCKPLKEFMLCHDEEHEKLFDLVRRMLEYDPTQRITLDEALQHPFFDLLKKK
Chain of Cytochrome P450 2C9 (Homo sapiens) (P11712 whole entry, looked up): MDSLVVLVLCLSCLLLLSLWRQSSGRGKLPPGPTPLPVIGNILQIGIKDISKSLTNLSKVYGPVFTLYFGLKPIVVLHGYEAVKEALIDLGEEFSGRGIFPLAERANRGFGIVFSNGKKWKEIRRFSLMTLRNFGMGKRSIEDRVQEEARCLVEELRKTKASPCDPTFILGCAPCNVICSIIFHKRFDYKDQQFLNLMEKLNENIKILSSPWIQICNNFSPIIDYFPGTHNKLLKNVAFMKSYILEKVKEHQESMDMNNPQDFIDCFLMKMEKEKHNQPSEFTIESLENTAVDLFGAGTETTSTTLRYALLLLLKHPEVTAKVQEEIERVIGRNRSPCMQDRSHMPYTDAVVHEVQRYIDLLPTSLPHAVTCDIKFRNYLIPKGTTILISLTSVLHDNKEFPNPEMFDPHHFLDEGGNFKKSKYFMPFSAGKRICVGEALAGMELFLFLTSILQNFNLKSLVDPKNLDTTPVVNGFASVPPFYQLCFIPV

Consider `CN(C)c1ccc(-c2ccc3ncnc(NC4CC4)c3c2)cc1`, for which the Potency was above 11.4 µM in assay [1]; 0.2 µM (active) in assay [2]; above 46 µM in [4]; above 46 µM in assay [5]; 3.16 µM (active) in assay [8]; 3.55 µM (active) in assay [10]. Further, in assay [11], the Potency was 7.94 µM (active). In assay [3], the activity, negative = inhibition was -20.9%. The Potency result in assay [6], in [7], in assay [9] and in [12] was “inactive” each time. The outcome in assay [13] was inactive.

As to `CNc1ncnc2ccc(-c3ccc4c(c3)OCO4)cc12`, the Potency in assay [1] is above 11.4 µM; in assay [4], above 46 µM; in assay [5] it was above 46 µM; in [10], 0.891 µM (active); in assay [11], 0.631 µM (active). In addition, the values for the activity change, negative = inhibition in assay [14] and in [15] were -8.86% and 15.3%, respectively. Besides, in [3], the activity, negative = inhibition was 12.6%. For the same compound, the Potency result in [6], in [7] and in assay [12] was “inactive” each time. Besides, the result in [13] was inactive.

Take `Cc1cnc(CNc2ncnc3ccc(-c4cccc(NS(C)(=O)=O)c4)cc23)cn1`: the Potency in assay [1] was above 11.4 µM; in assay [2], 3.98 µM (active); in [4], above 46 µM; in [5], above 46 µM; in assay [10], 25.1 µM (active); in assay [11], 15.8 µM (active). In addition, the results for the activity change, negative = inhibition in assay [14] and in assay [16] were -5.16% and 32.5% [at 2.29 µM], respectively. The activity, negative = inhibition in assay [3] is -9.12%. The Potency result in assay [7] and in assay [9] was “inactive” in each case. In [13], the result was inactive.

In the case of `COc1ncc2nc(-c3cn(C)c4ccccc34)c(=O)n(C[C@H]3CCCO3)c2n1`, the results for the Potency in [1], in assay [4] and in assay [5] were above 11.4 µM, above 9.22 µM and above 46 µM, respectively. Further, the activity change, negative = inhibition is -6.51% in [14] and 3.98% in assay [15]. In addition, the activity, negative = inhibition in assay [3] is -5.17%. Further, the Potency result in [6], in assay [10], in [11] and in assay [12] was “inactive” in each case. Also, the outcome in assay [13] was inactive.

With `COc1cccc(-c2nccc(NCc3ccccc3OC)n2)c1`, the Potency was above 11.4 µM in assay [1]; 1.26 µM (active) in [2]; above 46 µM in assay [4]; above 46 µM in assay [5]; 2.51 µM (active) in assay [8]; 398 nM (active) in [17]. For the same compound, the results for the Potency in assay [18], in assay [10] and in [11] were 5.01 µM (active), 22.4 µM (active) and 14.1 µM (active), respectively. Also, the activity change, negative = inhibition in assay [14] was -18.4%; in assay [15], 11.8%. The activity, negative = inhibition in assay [3] is -8.4%. Also, the Potency entry in [6], in assay [7] and in [9] was “inactive” throughout. In addition, the outcome in assay [13] was inactive.

Consider `COc1cccc(Nc2ncc3nc(-c4cccs4)c(=O)n(CCC#N)c3n2)c1`, for which the Potency was above 11.4 µM in assay [1]; 2.51 µM (active) in [2]; above 9.22 µM in [4]; above 46 µM in assay [5]; 6.31 µM (active) in assay [8]. For the same compound, the activity change, negative = inhibition in assay [14] is -26.3%. The Potency result in assay [6], in [7], in assay [9], in assay [10], in assay [19] and in assay [12] was “inactive” in each case. In addition, the result in [13] was inactive.
